RAD52 anneal inh: inhibitors of human RAD52 DNA annealing; inhibition, % at 18.7 µM; AID 651710; hit rate 0.46% among 360,000; P43351; recombinant RAD52 DNA annealing, FRET fluorescence;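 active means every replicate showing at least 50% inhibition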
RAD54 branch: inhibitors of human RAD54 branch migration. Q92698. RAD54 Holliday junction branch migration, FAM/BHQ fluorescence. inhibition, % at 10.4 µM. hit rate 0.14% among 360,000;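 active means mean normalized replicate activity at least 40 and at least half of replicates scoring 40 or more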;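 further: 0% = median of neutral control wells and 100% = median of positive control wells; inhibitors cause a drop in the FAM fluorescence signal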
Target sequence (Q92698 whole entry, looked up): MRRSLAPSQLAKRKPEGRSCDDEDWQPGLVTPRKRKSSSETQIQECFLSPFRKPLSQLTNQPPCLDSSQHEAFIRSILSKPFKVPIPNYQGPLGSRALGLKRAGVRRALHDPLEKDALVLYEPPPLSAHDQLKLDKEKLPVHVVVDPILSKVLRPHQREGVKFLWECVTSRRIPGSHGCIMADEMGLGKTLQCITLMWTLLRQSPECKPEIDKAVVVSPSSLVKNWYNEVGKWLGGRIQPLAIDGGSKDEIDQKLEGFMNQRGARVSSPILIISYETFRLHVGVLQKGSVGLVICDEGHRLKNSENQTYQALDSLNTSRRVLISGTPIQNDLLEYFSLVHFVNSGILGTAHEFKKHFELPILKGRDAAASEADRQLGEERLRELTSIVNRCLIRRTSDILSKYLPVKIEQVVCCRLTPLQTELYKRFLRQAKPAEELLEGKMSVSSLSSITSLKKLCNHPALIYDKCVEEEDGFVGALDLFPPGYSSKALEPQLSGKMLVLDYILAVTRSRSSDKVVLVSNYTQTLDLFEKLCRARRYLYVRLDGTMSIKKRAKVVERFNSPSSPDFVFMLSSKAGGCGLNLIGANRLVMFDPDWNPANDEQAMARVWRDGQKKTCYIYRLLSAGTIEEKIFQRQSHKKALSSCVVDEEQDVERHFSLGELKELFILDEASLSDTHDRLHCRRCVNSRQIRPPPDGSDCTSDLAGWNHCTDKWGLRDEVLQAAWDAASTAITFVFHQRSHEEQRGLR
CASP6 VEID inh: blocks human caspase-6 cleavage activity; inhibition, % at 12.5 µM; hit rate 0.53% among 350,000; P55212; purified caspase-6, Z-VEID-R110 cleavage fluorescence;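 active means mean inhibition across replicates at least about 35%, with every replicate also reaching that limit, limit read from the data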;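 further: 0% = median of neutral control wells and 100% = no fluorescence left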
NSD2 inh: NSD2 (human) methyltransferase inhibition | hit rate 0.54% among 310,000 | O96028 | inhibition, % at 12.5 µM | NSD2 peptide methylation, AlphaScreen, 120 min; in the data active means inhibition above about 50%
Glyco luc inh: blocks N-linked glycosylation in D54 reporter cells. D54 ERlucT glycosylation luciferase reporter, 24 h; percent of 100 nM tunicamycin response. reporter increase, % at 12.5 µM. hit rate 0.23% among 360,000;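 active means mean luciferase reporter signal, scaled so untreated is 0 and the glycosylation-blocking control 100, at or above a set limit in every replicate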;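 further: luciferase carries N-glycosylation sites so blocking glycosylation raises the light; 0% = median of neutral control wells and 100% = median of 100 nM tunicamycin wells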
Alpha artifact: interferes with AlphaScreen signal, flagging NSD2 false positives. shares compounds with NSD2 inh. AlphaScreen artifact counterscreen, preloaded methylated H4 peptide. AC35, µM (top dose mostly 10 µM), without a hit: at the highest dose activity change, negative = signal loss. hit rate 9.4% among 1,500; call rule not given here
Active calls of the source: *; . = no result shown. An excerpt weighted towards active compounds, which were near 1.2% of everything screened.

SMILES	RAD52 anneal inh	RAD54 branch	CASP6 VEID inh	NSD2 inh	Glyco luc inh	Alpha artifact
CN1CCN(C2=C(Cl)C(=O)c3ccccc3C2=O)CC1	26	.	99*	106*	-17	-3%
Cc1cc(C)cc(N=Cc2ccc([N+](=O)[O-])s2)c1	.	.	.	2	22	.
Cc1ccc(NC(=O)CN2C(=O)N/C(=C\c3cccn3-c3cccc(C(=O)O)c3)C2=O)cc1	.	2	.	31	-2	.
O=c1[nH]c2cc([N+](=O)[O-])cc(Cl)c2c2ccccc12	-2	-2	5	.	1	.
CC(=O)NCCN1C(=O)C2C3c4ccccc4C(c4ccccc43)C2C1=O (stereo not given)	0	-9	0	76*	-1	-4%
COc1ccc(C(=O)Nc2c3c(nn2-c2ccc(Cl)cc2)CS(=O)(=O)C3)cc1	-10	9	-2	69*	0	-1%
C[C@@H]1CN([C@@H](C)CO)C(=O)c2cc(NS(=O)(=O)c3ccc(F)cc3)ccc2O[C@@H](C)CCCCO[C@H]1CN(C)C(=O)C1CCCCC1	23	0	-1	.	.	.
COc1ccc(OCCSc2nnc(CCNC(=O)c3ccc(Cl)c(Cl)c3)n2C)cc1	-29	.	-1	59*	2	1%
O=C(C[C@@H]1C=C[C@H](NC(=O)C2CCC2)[C@H](CO)O1)NC1CCC1	-4	-1	2	.	.	.
COc1ccc(CNC(=O)CN(c2ccc(C)cc2)S(=O)(=O)c2c(C)noc2C)cc1	-5	14	2	63*	-3	-1%
C[C@H]1CCCCO[C@H](CN(C)C(=O)CCC(F)(F)F)[C@@H](C)CN([C@@H](C)CO)C(=O)c2cc(NS(C)(=O)=O)ccc2O1	1	-13	2	.	.	.
N#Cc1ccccc1CN1C(=O)S/C(=C/c2cccn2-c2ccc(C(=O)O)cc2)C1=O	.	.	.	.	2	.
COc1ccc(NC(=O)c2ccc(F)c(F)c2)c2ccccc12	-11	13	-1	54*	5	0%
Cc1ccc(S(=O)(=O)Nc2ccc3c(c2)CC(=O)N([C@H](C)CO)C[C@H](C)[C@H](CN(C)Cc2ccc(Oc4ccccc4)cc2)O3)cc1	-8	-8	2	.	.	.
O=C(C[C@@H]1CC[C@H]2[C@@H](COC[C@H](O)CN2Cc2nccs2)O1)NCc1ccccc1	-12	-4	0	.	.	.
COc1ccc2c(c1)Cc1sc(NC(=O)c3cccnc3)nc1-2	-17	.	35	52*	4	0%
C[C@@H]1CN([C@@H](C)CO)C(=O)c2cc(NC(=O)Cc3ccccc3)ccc2O[C@@H](C)CCCCO[C@@H]1CN(C)S(=O)(=O)c1ccccc1	-33	4	0	.	.	.
COc1ccc(-c2cn(CC[C@@H]3CC[C@@H](NS(=O)(=O)c4ccccc4C)[C@@H](CO)O3)nn2)cc1	-9	-1	-3	.	.	.
CCN1C(=O)/C(=C\c2ccc(-c3ccc([N+](=O)[O-])cc3OC)o2)SC1=Nc1cccc(C(=O)O)c1	-44	.	26	60*	0	-6%
CN(C)c1ccc2cc(S(=O)(=O)O)cc(O)c2c1	-26	-31	78*	63*	1	0.97µM*
COc1ccc(NS(=O)(=O)c2cc(NC(=O)COc3ccccc3)ccc2N2CCOCC2)cc1	-7	-4	-3	60*	0	-3%
Cc1noc(C)c1S(=O)(=O)Nc1ccc2c(c1)CC(=O)N([C@H](C)CO)C[C@@H](C)[C@H](CN(C)C(=O)Nc1ccc(F)cc1)O2	-9	-1	-1	.	.	.
O=C(O)c1ccc(-n2cccc2/C=C2/NC(=O)N(c3ccccc3)C2=O)cc1	-16	.	70*	101*	1	-15%
COc1cccc2c(N/N=C/c3ccc(O)c(O)c3)cc(C)nc12	-27	-1	11	15	0	.
CCOC(=O)Nc1cc(C(=O)OC)ccc1C	8	2	-1	119*	2	5%
SMILES	RAD52 anneal inh	RAD54 branch	CASP6 VEID inh	NSD2 inh	Glyco luc inh	Alpha artifact
CC(=O)Nc1ccc(S(=O)(=O)NCCSCc2ccc(Cl)cc2Cl)cc1	.	5	.	50*	-3	0%
NC(=O)c1ccc(Nc2nc(C(N)COCc3ccccc3)cs2)cc1 (stereo not given)	-18	6	5	1	1	.
CCS(=O)(=O)Nc1ccc2c(c1)C(=O)N(C)[C@@H]1CC[C@H](CC(=O)NCCOC)O[C@@H]1CO2	-10	1	11	.	.	.
O=C(Nc1nnc(SCc2ccc(F)cc2)s1)c1ccccn1	-32	.	3	65*	0	-7%
C/C(=C\C(=O)c1cccnc1)Nc1ccc(O)cc1	.	9	.	78*	7	-4%
Cc1ccc(S(=O)(=O)N2CCOCC2)cc1NC(=O)CSc1nccn1C	.	.	.	-4	0	.

From PubChem
